# Source: PubChem BioAssay (NCATS)
# Inconclusive results are not listed. A call without a number means that no potency is given here. Active and inactive are the calls of the source. Calls follow the shape of the dose curve; as a rule, active = well fitted inhibition curve with a large enough effect; inconclusive = small, poorly fitted or top-dose-only effect; inactive = no such curve, though single readings can be large or run the other way.
# Assays:
# [1] = system: Zika virus NS2B-NS3 protease (unlinked complex); assay: Primary screen GU Rhodamine qHTS for Zika virus inhibitors: Unlinked NS2B-NS3 protease assay (AID 1347159); conditions: Recombinant ZIKV NS2B-NS3 protease, Rhodamine110 substrate fluorescence; series mostly up to 107 µM; also: nearly all actives have a fitted effect of over 60% in size
# Procedure, shortened: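 Noncovalent NS2B hydrophilic domain–NS3 protease domain complex (25 nM) preincubated 15 min at room temperature with compounds (up to 114 microM) in 10 mM Tris-HCl pH 8.0, 0.01% Tween 20; 1.5 microM Rhodamine110 substrate added, fluorescence change over 15 min fitted to Hill equation.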
# [2] = system: Zika virus NS2B-NS3 protease (linked construct); assay: Primary screen NINDS Rhodamine qHTS for Zika virus inhibitors (AID 1347160); conditions: purified NS2B-NS3 protease, Rhodamine110 substrate fluorescence; series mostly up to 57.1 µM; also: nearly all actives have a fitted effect of over 55% in size
# Procedure, shortened: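 Purified linked NS2B-NS3 protease (NS2B hydrophilic domain joined to NS3 protease by flexible linker), 25 nM in 10 mM Tris-HCl pH 8.0, 0.01% Tween 20. Compounds titrated, 15 min preincubation at room temperature; 1.5 microM Rhodamine110 substrate, FITC fluorescence change over 15 min.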
# Potency is read from the fitted curve at half-maximal effect.
Compound,Potency [1],Potency [2]
COC(=O)c1ccccc1O[C@@H]1O[C@H](CO)[C@@H](O)[C@H](O)[C@H]1O[C@@H]1O[C@@H](C)[C@H](O)[C@@H](O)[C@H]1O,inactive,inactive
CN[C@H](C(=O)N[C@H](C(=O)N(C)[C@H](/C=C(\C)C(=O)O)C(C)C)C(C)(C)C)C(C)(C)c1ccccc1,inactive,inactive
CC1(C)CC[C@]2(CO[C@@H]3O[C@H](CO)[C@@H](O)[C@H](O)[C@H]3O)[C@@H](O)C[C@]3(C)C(=CCC4[C@@]5(C)CC[C@H](O[C@@H]6O[C@H](CO[C@@H]7O[C@H](CO[C@@H]8OC[C@@H](O)[C@H](O)[C@H]8O)[C@@H](O)[C@H](O)[C@H]7O)[C@@H](O)[C@H](O)[C@H]6O)C(C)(C)C5CC[C@]43C)[C@@H]2C1 (stereo not given in full),inactive,inactive
CC1CCC2(C=O)C(CO)=CCCC2C1(C)CC(=O)O (stereo not given),11.2 µM (active),12.6 µM (active)
O=C(O)c1cc(I)ccc1NC(=O)[C@H](Cc1ccccc1)NCc1ccccc1,11.2 µM (active),15.8 µM (active)
CCOc1cc2ncc(C#N)c(Nc3ccc(F)c(Cl)c3)c2cc1NC(=O)/C=C/CN(C)C,inactive,inactive
O=C1Nc2ccccc2C(O)(c2ccccc2)C1O (stereo not given),inactive,inactive
C[S+](CC[C@H](N)C(=O)[O-])C[C@H]1O[C@@H](n2cnc3c(N)ncnc32)[C@H](O)[C@@H]1O (stereo not given in full),inactive,inactive
C=C1C(=O)OC2C1C(O)CC1(C)C(O)CCC(C=O)C21 (stereo not given),inactive,inactive
N#Cc1ccc2[nH]cc(CCCCN3CCN(c4ccc5oc(C(N)=O)cc5c4)CC3)c2c1,inactive,inactive
